According to PubChem BioAssay AID1159580 (chemical genetic matrix, 2015):
Values joined by “and” are separate entries in the source; they are usually repeats but may differ in a detail not shown here. Equal entries are not always repeated. Hit rate of the full screen: of about 5,500 compounds, about 2,000 (36%) were called active. Another 18% or so got no clear call; they are omitted. No stated cut-off is given here; in the data, active means normalized growth mostly below about 0.91 (no sharp cut-off); inconclusive means no clear call, values can overlap the other calls; inactive means mostly above about 0.92. Some of the results follow.

Assay: chemical genetic growth profiling, strain panel (AID 1159580);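 further: tested at 20 µM; growth read once vehicle control cultures reached saturation at 30 °C; 1 = growth at the plate median or of vehicle wells; lower values mean less growth of the strain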
Conditions: growth OD

Measured: normalized growth

CN1C2CCC1CC(OC(c1ccccc1)c1ccccc1N)C2 (stereo unspecified)
inactive: S. cerevisiae deletion strains, locus YJR075W, strain HOC1, active compounds read low 0.997 and 1.08 | S. cerevisiae deletion strains, locus YKL009W, strain mrt4, active compounds read low 1.03 | S. cerevisiae deletion strains, locus YKL068W, active compounds read low 1.01 | S. cerevisiae deletion strains, locus YKL085W, strain MDH1 (second series), active compounds read low 1 | S. cerevisiae deletion strains, locus YKL085W, strain MDH1, active compounds read low 1 | S. cerevisiae deletion strains, locus YKL160W, strain elf1, active compounds read low 1 | S. cerevisiae deletion strains, locus YKL190W, strain CNB1, active compounds read low 1 | S. cerevisiae deletion strains, locus YKR001C, strain vps1, active compounds read low 1.02 | S. cerevisiae deletion strains, locus YKR026C, strain gcn3, active compounds read low 0.99 | S. cerevisiae deletion strains, locus YKR091W, strain srl3, active compounds read low 0.996 | S. cerevisiae deletion strains, locus YLL001W, strain dnm1, active compounds read low 1.01 | S. cerevisiae deletion strains, locus YLL026W, active compounds read low 0.982 | S. cerevisiae deletion strains, locus YLL041C, strain sdh2, active compounds read low 1 | S. cerevisiae deletion strains, locus YLR027C, strain aat2, active compounds read low 0.986 | S. cerevisiae deletion strains, locus YLR039C, strain RIC1, active compounds read low 1.02 | S. cerevisiae deletion strains, locus YLR058C, strain SHM2, active compounds read low 1 | S. cerevisiae deletion strains, locus YLR102C, strain apc9, active compounds read low 1.01 | S. cerevisiae deletion strains, locus YLR113W, strain HOG1, active compounds read low 1.05 | S. cerevisiae deletion strains, locus YLR221C, strain rsa3, active compounds read low 0.998 | S. cerevisiae deletion strains, locus YLR258W, strain gsy2, active compounds read low 1 | S. cerevisiae deletion strains, locus YLR262C, strain YPT6 (second series), active compounds read low 1.03 | S. cerevisiae deletion strains, locus YLR262C, strain YPT6, active compounds read low 1.02 | S. cerevisiae deletion strains, locus YLR268W, strain sec22, active compounds read low 1.01 | S. cerevisiae deletion strains, locus YLR320W, strain mms22, active compounds read low 0.994 | S. cerevisiae deletion strains, locus YLR330W, strain CHS5, active compounds read low 1.01 | S. cerevisiae deletion strains, locus YLR342W, strain FKS1 (second series), active compounds read low 1.02 | S. cerevisiae deletion strains, locus YLR342W, strain FKS1, active compounds read low 0.994 | S. cerevisiae deletion strains, locus YLR357W, strain rsc2, active compounds read low 0.979 | S. cerevisiae deletion strains, locus YLR370C, strain arc18, active compounds read low 0.978 | S. cerevisiae deletion strains, locus YLR371W, strain rom2, active compounds read low 1.01 | S. cerevisiae deletion strains, locus YLR384C, strain iki3, active compounds read low 1 | S. cerevisiae deletion strains, locus YLR418C, strain cdc73, active compounds read low 0.994 | S. cerevisiae deletion strains, locus YML016C, strain PPZ1, active compounds read low 1 | S. cerevisiae deletion strains, locus YML032C, strain rad52, active compounds read low 1.03 | S. cerevisiae deletion strains, locus YML120C, strain ndi1, active compounds read low 0.988 | S. cerevisiae deletion strains, locus YML124C, strain tub3, active compounds read low 1.02 | S. cerevisiae deletion strains, locus YMR058W, strain fet3, active compounds read low 1 | S. cerevisiae deletion strains, locus YMR078C, strain ctf18, active compounds read low 1.02 | S. cerevisiae deletion strains, locus YMR125W, strain sto1, active compounds read low 0.992 | S. cerevisiae deletion strains, locus YMR129W, active compounds read low 0.997 | S. cerevisiae deletion strains, locus YMR205C, strain PFK2, active compounds read low 0.981 | S. cerevisiae deletion strains, locus YMR223W, strain ubp8, active compounds read low 1.01 | S. cerevisiae deletion strains, locus YMR231W, strain pep5, active compounds read low 0.999 | S. cerevisiae deletion strains, locus YMR263W, strain SAP30, active compounds read low 0.999 and 1 | S. cerevisiae deletion strains, locus YMR307W, strain GAS1, active compounds read low 1 | S. cerevisiae deletion strains, locus YNL067W, strain RPL9B, active compounds read low 1.01 | S. cerevisiae deletion strains, locus YNL071W, strain lat1, active compounds read low 1 | S. cerevisiae deletion strains, locus YNL128W, strain TEP1, active compounds read low 0.993 | S. cerevisiae deletion strains, locus YNL153C, strain GIM3, active compounds read low 1 | S. cerevisiae deletion strains, locus YNL175C, strain NOP13, active compounds read low 1.01 | S. cerevisiae deletion strains, locus YNL183C, strain NPR1, active compounds read low 0.92 | S. cerevisiae deletion strains, locus YNL197C, strain WHI3, active compounds read low 1.02 | S. cerevisiae deletion strains, locus YNL209W, strain ssb2, active compounds read low 1.01 | S. cerevisiae deletion strains, locus YNL224C, strain SQS1, active compounds read low 1.03 | S. cerevisiae deletion strains, locus YNL233W, strain BNI4, active compounds read low 1.01 | S. cerevisiae deletion strains, locus YNL248C, strain rpa49, active compounds read low 0.995 | S. cerevisiae deletion strains, locus YNL250W, strain rad50, active compounds read low 1.02 | S. cerevisiae deletion strains, locus YNL271C, strain bni1, active compounds read low 1 | S. cerevisiae deletion strains, locus YNL298W, strain CLA4, active compounds read low 1.01 | S. cerevisiae deletion strains, locus YNL307C, strain MCK1, active compounds read low 1 | S. cerevisiae deletion strains, locus YNL322C, strain KRE1 (second series), active compounds read low 1 | S. cerevisiae deletion strains, locus YNL322C, strain KRE1, active compounds read low 0.996 | S. cerevisiae deletion strains, locus YNR049C, strain mso1, active compounds read low 0.996 | S. cerevisiae deletion strains, locus YNR052C, strain pop2, active compounds read low 1.01 | S. cerevisiae deletion strains, locus YOL006C, strain TOP1, active compounds read low 0.986 | S. cerevisiae deletion strains, locus YOL012C, strain htz1 1.61 | S. cerevisiae deletion strains, locus YOL147C, strain pex11, active compounds read low 1.02 | S. cerevisiae deletion strains, locus YOR001W, strain rrp6, active compounds read low 1.01 | S. cerevisiae deletion strains, locus YOR061W, strain CKA2, active compounds read low 1.01 | S. cerevisiae deletion strains, locus YOR069W, strain VPS5, active compounds read low 1 | S. cerevisiae deletion strains, locus YOR070C, strain gyp1, active compounds read low 1.01 | S. cerevisiae deletion strains, locus YOR080W, strain dia2, active compounds read low 0.985 | S. cerevisiae deletion strains, locus YOR083W, strain WHI5 (second series), active compounds read low 1.02 | S. cerevisiae deletion strains, locus YOR083W, strain WHI5, active compounds read low 1 | S. cerevisiae deletion strains, locus YOR106W, strain vam3, active compounds read low 1.01 | S. cerevisiae deletion strains, locus YOR136W, strain idh2, active compounds read low 1.03 | S. cerevisiae deletion strains, locus YOR144C, strain elg1, active compounds read low 1.01 | S. cerevisiae deletion strains, locus YOR184W, strain ser1, active compounds read low 1.04 | S. cerevisiae deletion strains, locus YOR231W, strain MKK1, active compounds read low 0.977 | S. cerevisiae deletion strains, locus YOR265W, strain rbl2, active compounds read low 1.01 | S. cerevisiae deletion strains, locus YOR270C, strain vph1, active compounds read low 1.03 | S. cerevisiae deletion strains, locus YOR290C, strain snf2, active compounds read low 1.01 | S. cerevisiae deletion strains, locus YOR316C, strain cot1, active compounds read low 1.02 | S. cerevisiae deletion strains, locus YPL051W, strain arl3, active compounds read low 0.989 | S. cerevisiae deletion strains, locus YPL055C, strain LGE1, active compounds read low 1.01 | S. cerevisiae deletion strains, locus YPL078C, strain atp4, active compounds read low 1.01 | S. cerevisiae deletion strains, locus YPL106C, strain sse1, active compounds read low 0.957 | S. cerevisiae deletion strains, locus YPL240C, strain hsp82, active compounds read low 1.02 | S. cerevisiae deletion strains, locus YPL241C, strain CIN2, active compounds read low 0.998 and 1 | S. cerevisiae deletion strains, locus YPL256C, strain CLN2, active compounds read low 0.986 | S. cerevisiae deletion strains, locus YPR119W, strain clb2, active compounds read low 0.999 | S. cerevisiae deletion strains, locus YPR141C, strain kar3, active compounds read low 1.02 | S. cerevisiae deletion strains, locus YPR163C, strain tif3, active compounds read low 1.03 | S. cerevisiae deletion strains, locus YPR167C, strain met16, active compounds read low 1.02 | S. cerevisiae deletion strains, strain wtn01, active compounds read low 1.02 | S. cerevisiae strains, strain wild type, active compounds read low 0.984
